# Inconclusive results are not listed. The source made the active and inactive calls. Cut-off read from the data, not from the text of the source, unless noted: active = inhibition above about 31%; inactive = the rest.
# How the values were obtained:
# [1] = SK-BR-3 cell growth inhibitors, pilot screen, 24 h, human (AID 572;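 active = viability at or below 10% of carrier control in both of two separate runs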;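 note: compound exposure lasted between 18 and 24 h rather than exactly 24 h; 100% = carrier-treated control wells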); settings: SK-BR-3 viability, CellTiter-Glo luminescence, at 10 µM, stronger effect = lower value
# [2] = HUVEC growth inhibition – cell-based, human, primary screen (AID 575;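 active = viability at or below 30% in both replicate assays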;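 note: 100% = median of untreated cell wells with 0.1% DMSO on each plate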); settings: HUVEC proliferation, CellTiter-Glo luminescence, 72 h; at 10 µM; stronger effect = lower value
# [3] = growth inhibitors of H69AR lung tumor, primary screen, human, duplicate replicates (AID 580;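 active = viability at or under a set limit in both replicates, limit being median viability minus 3 SD, cut at about 48% in these data, passing the limit was not always enough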;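 note: 100% = mean luminescence of untreated wells and 0% = no signal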); settings: H69AR lung tumor cells viability, ATP luminescence, 72 h; at 10 µM; stronger effect = lower value
# [4] = reversal of MRP1-mediated doxorubicin resistance, pilot screen, H69AR cells, doxorubicin co-treatment (AID 601;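 active = viability loss from added drug above about 55%, and viability with drug at most 40%, in both replicates, limit read from the data, passing the limit was not always enough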); settings: CellTiter-Glo, 72 h, at 10 µM; for differential viability (reversal): stronger effect = higher value
# [5] = 384-well plate pilot, post-Golgi transport modulator project, inhibition of yeast transport mutant growth (AID 636); settings: absorbance 615 nm, about 18 h, stronger effect = higher value
# [6] = growth suppression of yeast trafficking mutant, preliminary HTS, modulators of trafficking downstream of Golgi apparatus project, 1536-format plate, OD 615 nm (AID 637; in the data active = inhibition above about 30%); settings: yeast transport mutant growth, absorbance 615 nm, 18 h; stronger effect = higher value
# [7] = OD615 S. cerevisiae growth inhibition, permissive medium, pilot counter-assay, permissive growth control for S. cerevisiae lifespan shortening project (AID 705;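 active = growth inhibition above 25% in both replicates, a cutoff set 3 SD above the mean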); settings: OD615, 24 h, at 10 µM, stronger effect = higher value
# [8] = Restrictive medium S. cerevisiae growth inhibition, OD615, pilot screen of yeast lifespan reduction project, restrictive growth control (AID 706;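 active = growth inhibition above a set limit, 3 SD over mean compound inhibition, in both replicates, cut at about 43% in these data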;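 note: modified DeaD lifespan yeast strain shifted to restrictive glucose medium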); settings: OD615, 48 h, at 10 µM, stronger effect = higher value
# [9] = viability gain of MRP-1-high H69AR cells under doxorubicin, pilot screen, MRP-1 activator project, CellTiter-Glo, duplicate (AID 807;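 active = viability increase at or above a cutoff of the median across tested compounds plus 3 SD, cut at about 8.5% in these data, passing the limit was not always enough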;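 note: compound pretreatment 18-22 h then 72 h combined with doxorubicin; 0% = doxorubicin alone and 100% = vehicle without doxorubicin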); settings: H69AR viability with doxorubicin, CellTiter-Glo luminescence; at 10 µM; stronger effect = higher value
# [10] = growth suppression of beta-catenin knockout HCT116, pilot screen, human colon tumor cells (AID 823;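 active = cell viability at or below a set limit in both duplicate runs, the limit being the all-compound median minus 4 SD, cut at about 23% in these data, passing the limit was not always enough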;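 note: 0% = wells killed by 20 µM Hyamine and 100% = untreated DMSO cell wells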); settings: CellTiter-Glo, 60 h, at 10 µM, stronger effect = lower value
# [11] = growth suppression of PTEN-deleted HCT116, pilot screen, cell-based, HCT116 clonal line, CellTiter-Glo (AID 824;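 active = viability at or below 27.92% in each of two runs, the all-compound median minus 4 SD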;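 note: 0% = 20 µM Hyamine control and 100% = vehicle cell control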); settings: 60 h, at 10 µM, stronger effect = lower value
# [12] = inhibitors of the yeast RAM network, pilot screen, dse1pr::URA3 reporter, 5-FOA selection (AID 869;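 active = inhibition over a set limit, the all-compound mean plus 3 SD, in both replicate runs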;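 note: 0% = DMSO wells with no growth and 100% = 10 µM 1-NA-PP1 with full growth; RAM network block rescues cells from 5-FOA so hits raise OD615 growth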); settings: S. cerevisiae dse1pr::URA3 5-FOA growth, OD615, 2 d; at 10 µM; stronger effect = higher value; strain carries analog-sensitive mutant Cbk1 kinase
# [13] = RAM signaling pathway blockade in yeast – S. cerevisiae, Pdr1DBD-CYC8 efflux-inhibited sensitized strain, primary screen (AID 1298;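 active = RAM network inhibition above 8.4% in each of two replicates, 3 SD over the compound average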;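 note: 0% = DMSO untreated cells without growth and 100% = 10 µM 1-NA-PP1 full growth; higher means more yeast growth rescued from 5-FOA killing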); settings: S. cerevisiae cbk1-as DSE1-URA3 strain, 5-FOA growth OD615, 2 d; at 50 µM; stronger effect = higher value
# [14] = reducers of endogenous Her2 protein level, primary screen, SKBR3 breast tumor cells, AlphaScreen, ATP viability (AID 461;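 active = Her2 level under about 52% in both replicate screens, with viability over 70% of control, limit read from the data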;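 for Her2 level: lower value means less Her2 protein in the cells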;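 for viability: percent of carrier control wells set as 100% viability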); settings: 18-24 h, measured here: SKBR3 viability, ATP luminescence, at 10 µM
# [15] = target: Receptor tyrosine-protein kinase erbB-2 (Homo sapiens) (UniProt P04626); assay: as above; settings: 18-24 h, at 10 µM, stronger effect = lower value
# [16] = H69AR cells + 2 uM doxorubicin, measured here: viability with 2 uM doxorubicin, stronger effect = lower value
# [17] = H69AR cells, compound alone cytotoxicity
# Receptor tyrosine-protein kinase erbB-2 (Homo sapiens), sequence (P04626 whole entry, looked up): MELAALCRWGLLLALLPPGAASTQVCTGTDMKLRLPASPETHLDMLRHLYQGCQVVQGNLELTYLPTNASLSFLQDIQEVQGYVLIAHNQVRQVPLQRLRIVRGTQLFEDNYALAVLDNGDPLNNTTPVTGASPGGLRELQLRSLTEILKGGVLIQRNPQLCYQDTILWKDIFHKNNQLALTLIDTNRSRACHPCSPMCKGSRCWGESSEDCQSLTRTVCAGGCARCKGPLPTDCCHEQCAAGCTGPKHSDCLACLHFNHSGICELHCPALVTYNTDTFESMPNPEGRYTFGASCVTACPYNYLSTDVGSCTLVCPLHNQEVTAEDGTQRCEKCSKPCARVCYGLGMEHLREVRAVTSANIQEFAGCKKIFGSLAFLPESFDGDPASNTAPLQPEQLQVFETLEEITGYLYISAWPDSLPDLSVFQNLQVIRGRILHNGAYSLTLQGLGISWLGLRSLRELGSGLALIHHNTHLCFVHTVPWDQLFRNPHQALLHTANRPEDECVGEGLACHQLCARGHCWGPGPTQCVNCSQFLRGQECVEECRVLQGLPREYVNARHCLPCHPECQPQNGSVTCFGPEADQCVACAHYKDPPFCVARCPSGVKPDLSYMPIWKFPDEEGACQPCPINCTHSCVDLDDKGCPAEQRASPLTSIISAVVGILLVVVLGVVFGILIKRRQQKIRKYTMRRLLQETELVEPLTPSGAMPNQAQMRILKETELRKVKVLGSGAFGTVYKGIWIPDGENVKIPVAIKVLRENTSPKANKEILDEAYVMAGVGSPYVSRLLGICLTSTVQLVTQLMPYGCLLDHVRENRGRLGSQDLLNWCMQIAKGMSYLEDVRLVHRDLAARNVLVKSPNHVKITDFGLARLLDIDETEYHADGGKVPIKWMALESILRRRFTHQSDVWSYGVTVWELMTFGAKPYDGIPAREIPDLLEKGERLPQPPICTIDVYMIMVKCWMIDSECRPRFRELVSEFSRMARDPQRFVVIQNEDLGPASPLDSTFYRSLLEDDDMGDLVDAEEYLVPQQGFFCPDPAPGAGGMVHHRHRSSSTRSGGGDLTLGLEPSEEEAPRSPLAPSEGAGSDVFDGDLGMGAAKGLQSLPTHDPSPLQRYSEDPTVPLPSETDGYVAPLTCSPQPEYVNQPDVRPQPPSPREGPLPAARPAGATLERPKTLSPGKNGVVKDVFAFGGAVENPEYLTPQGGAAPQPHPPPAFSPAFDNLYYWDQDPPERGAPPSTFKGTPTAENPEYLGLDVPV
Structure (SMILES),viability [1],viability [2],viability [3],differential viability (reversal) ([4]; H69AR cells + 2 uM doxorubicin),"viability [4, 16]","viability [4, 17]",inhibition [5],inhibition [6],growth inhibition [7],growth inhibition [8],viability increase [9],viability [10],viability [11],inhibition [12],RAM network inhibition [13],viability [14],Her2 level [15]
COC(=O)c1cc(-c2ccccc2)sc1NC(=O)c1cc(C)on1,121% (inactive),96.6% (inactive),95.9% (inactive),5.14% (inactive),90.8%,95.9%,-4.38% (inactive),-6.45% (inactive),-0.31% (inactive),-11.1% (inactive),-2.24% (inactive),93.7% (inactive),84.2% (inactive),1.4% (inactive),2.94% (inactive),–,–
CCOC(=O)c1ccc(N=c2sc(C(=O)OC)cc(=O)n2Cc2ccco2)cc1,110% (inactive),–,1.51% (active),0.27% (inactive),1.24%,1.51%,-3.21% (inactive),-1.33% (inactive),-11.7% (inactive),-2.14% (inactive),-8.48% (inactive),5.04% (active),1.63% (active),1.42% (inactive),7.3% (inactive),110%,-1.5% (active)
Cc1cc(C)c2c(=O)n(CC(=O)NCCCN3CCOCC3)sc2n1,98% (inactive),64.1% (inactive),–,4.36% (inactive),35.5%,39.8%,-4.53% (inactive),-2.67% (inactive),4.33% (inactive),0.575% (inactive),-4.85% (inactive),–,56.5% (inactive),1.51% (inactive),3.11% (inactive),98%,89.5% (inactive)
C/C=C/CSc1nc2c(c(=O)[nH]c(=O)n2C)n1Cc1ccc(C)cc1,102% (inactive),–,35.5% (active),-22.7% (inactive),58.2%,35.5%,-1.6% (inactive),-0.49% (inactive),0.005% (inactive),1.29% (inactive),-4.39% (inactive),84.4% (inactive),69.3% (inactive),1.98% (inactive),2.77% (inactive),102%,98.5% (inactive)
O=C(NCCN1C(=O)C2C3C=CC(C3)C2C1=O)Nc1ccccn1 (centres undefined),114% (inactive),–,95.8% (inactive),12.5% (inactive),83.3%,95.8%,-3.6% (inactive),-2.33% (inactive),5% (inactive),-0.24% (inactive),-0.81% (inactive),107% (inactive),92.2% (inactive),0.595% (inactive),3.24% (inactive),114%,102% (inactive)
Cc1cc(C)nc(SCc2ccc3nonc3c2)n1,99% (inactive),89.9% (inactive),89.2% (inactive),15.7% (inactive),73.5%,89.2%,-6.53% (inactive),-0.18% (inactive),-9.08% (inactive),-6.27% (inactive),-0.41% (inactive),96.3% (inactive),98% (inactive),0.535% (inactive),3.64% (inactive),–,–
Cc1ccc2nc(NC(=O)Cn3cc4c(n3)CCCCC4)sc2c1,91.5% (inactive),–,93% (inactive),-3.56% (inactive),96.6%,93%,0.51% (inactive),-4.67% (inactive),-4.68% (inactive),10.6% (inactive),-3.78% (inactive),98.2% (inactive),97% (inactive),2.76% (inactive),3.93% (inactive),91.5%,106% (inactive)
COc1ccc(C2C(C(=O)Nc3cccnc3)=C(C)Nc3nc(-c4cccs4)nn32)cc1OC (centres undefined),–,90.5% (inactive),87.8% (inactive),12.1% (inactive),75.7%,87.8%,1.2% (inactive),-6.17% (inactive),-9.82% (inactive),-8.04% (inactive),-1.12% (inactive),106% (inactive),95.6% (inactive),-0.09% (inactive),-1.11% (inactive),59%,94.5% (inactive)
Cc1nc2ccccc2c2oc(C(=O)NCC3COc4ccccc4O3)cc12 (centres undefined),103% (inactive),–,88.4% (inactive),0.085% (inactive),88.3%,88.4%,0.13% (inactive),6.33% (inactive),-0.145% (inactive),-3.1% (inactive),-1.89% (inactive),61.2% (inactive),70.8% (inactive),1.69% (inactive),3.41% (inactive),103%,58.5% (inactive)
O=C(c1ccc2snnc2c1)N1CCOCC1,101% (inactive),90.2% (inactive),102% (inactive),12.8% (inactive),88.9%,102%,-1.73% (inactive),-0.55% (inactive),0.235% (inactive),-15.9% (inactive),0.28% (inactive),102% (inactive),99.4% (inactive),1.69% (inactive),1.07% (inactive),–,–
Cn1c(=O)oc2cc(S(=O)(=O)N3CCN(c4ccccn4)CC3)ccc21,88.5% (inactive),–,73.8% (inactive),0.275% (inactive),73.5%,73.8%,0.26% (inactive),-3.67% (inactive),-8.03% (inactive),-3.75% (inactive),-5.33% (inactive),66% (inactive),69.4% (inactive),1.97% (inactive),5.16% (inactive),88.5%,91.5% (inactive)
C(=N\n1cnnc1)/c1cccc(OCCOc2ccccc2)c1,76% (inactive),96.2% (inactive),94.6% (inactive),4.15% (inactive),90.5%,94.6%,-4.53% (inactive),2% (inactive),-7.18% (inactive),13.9% (inactive),0.62% (inactive),89% (inactive),94.9% (inactive),1.81% (inactive),0.17% (inactive),–,–
CCc1ccc(C(=O)NC2CCCCC2)s1,68% (inactive),94.7% (inactive),109% (inactive),17.8% (inactive),90.7%,109%,-3.01% (inactive),0.81% (inactive),-14.4% (inactive),3.24% (inactive),-0.13% (inactive),91.8% (inactive),–,-0.215% (inactive),4.77% (inactive),–,–
CC(=O)Nc1nnc(SCC(=O)NCC2CCCO2)s1 (centres undefined),70% (inactive),105% (inactive),96.3% (inactive),3.56% (inactive),92.7%,96.3%,0.27% (inactive),7.64% (inactive),-2.62% (inactive),2.21% (inactive),-1.36% (inactive),100% (inactive),88.6% (inactive),0.925% (inactive),-0.72% (inactive),–,–
O=C(CCCn1c(=O)[nH]c2ccsc2c1=O)N1CCN(c2ccccn2)CC1,89% (inactive),99.5% (inactive),101% (inactive),6.23% (inactive),94.5%,101%,-6.4% (inactive),-0.18% (inactive),-0.715% (inactive),2.48% (inactive),-4.76% (inactive),100% (inactive),–,2.25% (inactive),4.21% (inactive),–,–
Cn1c(C(=O)Nc2ccc3c(c2)OCO3)cc2c(=O)n(C)c3ccccc3c21,73% (inactive),72.6% (inactive),34.2% (active),7.56% (inactive),26.6%,34.2%,-2.18% (inactive),2% (inactive),-4.94% (inactive),-3.57% (inactive),-2.91% (inactive),92.4% (inactive),91.5% (inactive),3.22% (inactive),4.86% (inactive),–,–
O=C(CSc1nnnn1-c1ccccc1)Nc1ccc(Cl)cc1,100% (inactive),99.1% (inactive),89.7% (inactive),6.46% (inactive),83.2%,89.7%,2.13% (inactive),6% (inactive),-4.88% (inactive),4.24% (inactive),-3.86% (inactive),74% (inactive),76.8% (inactive),3.12% (inactive),2.55% (inactive),–,–
COc1ccccc1OCCNC(=O)c1cccs1,84% (inactive),115% (inactive),91.1% (inactive),9.52% (inactive),81.6%,91.1%,-3.33% (inactive),-0.18% (inactive),-6.5% (inactive),3.83% (inactive),0.85% (inactive),97.9% (inactive),103% (inactive),1.21% (inactive),7.11% (inactive),–,–
O=C(Nc1cnccn1)c1cccs1,115% (inactive),106% (inactive),99% (inactive),7.32% (inactive),91.7%,99%,-10.8% (inactive),1.77% (inactive),-10.4% (inactive),1.52% (inactive),-2.25% (inactive),–,94.2% (inactive),0.89% (inactive),7.21% (inactive),–,–
CCCc1cc(=O)oc2cc(C)cc(OC(=O)c3ccco3)c12,97% (inactive),62.2% (inactive),95.8% (inactive),9.31% (inactive),86.5%,95.8%,-6.93% (inactive),-7.82% (inactive),-7.19% (inactive),-12.2% (inactive),-1.16% (inactive),96.7% (inactive),80.6% (inactive),3.94% (inactive),4.75% (inactive),–,–
Cc1cc(=O)oc2cc(OCC#N)ccc12,112% (inactive),92.1% (inactive),99.4% (inactive),6.12% (inactive),93.3%,99.4%,-5.07% (inactive),1.33% (inactive),-4.47% (inactive),-4.6% (inactive),1.11% (inactive),106% (inactive),96.1% (inactive),0.155% (inactive),3.55% (inactive),–,–

# — PubChem BioAssay
